Inconclusive results are not listed. A call without a number means that no potency is given here. A number with no mark means an inactive call. Calls of active or inactive are those of the source. Unless noted, the call rests on the fitted dose curve.
Columns and labels:
[1] = biological target: Nuclear receptor subfamily 1 group I member 3 (Homo sapiens) (UniProt Q14994); experiment: qHTS assay to identify small molecule agonists of the constitutive androstane receptor (CAR) signaling pathway (AID 1224839; active means well fitted curve in the direction sought with a large enough effect in the repeat runs; an effect the other way counts as inactive or inconclusive; further: nearly all actives have a fitted effect of over 15% in size; further: potency means the concentration at half of the fitted maximal effect;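 on activation: HepG2 cells stably carrying human CAR and a CYP2B6 luciferase reporter; series mostly up to about 92 µM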)
Sequence of Nuclear receptor subfamily 1 group I member 3 (Homo sapiens) (Q14994 whole entry, looked up): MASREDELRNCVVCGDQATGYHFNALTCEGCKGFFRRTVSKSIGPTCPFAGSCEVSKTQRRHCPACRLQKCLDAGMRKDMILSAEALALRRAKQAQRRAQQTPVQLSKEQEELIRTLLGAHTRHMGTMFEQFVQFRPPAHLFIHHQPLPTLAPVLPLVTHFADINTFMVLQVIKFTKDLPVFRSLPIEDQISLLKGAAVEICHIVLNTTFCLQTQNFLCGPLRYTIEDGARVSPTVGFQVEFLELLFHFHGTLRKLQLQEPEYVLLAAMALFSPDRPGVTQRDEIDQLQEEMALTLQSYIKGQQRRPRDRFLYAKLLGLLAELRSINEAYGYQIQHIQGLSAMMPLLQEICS
Summary of the method: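 HepG2 cells stably expressing hCAR and a CYP2B6-2.2kb luciferase reporter were treated with compounds at 15 concentrations plus 0.75 uM PK11195 (final) for 24 h at 37 C; luminescence was read after ONE-Glo addition.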

[2] = qHTS assay to identify small molecule antagonists of the estrogen related receptor signaling pathway with the pleiotropic PPARgamma coactivator (PGC) from Tox21 10K library - cell viability counter screen (AID 1224840; active means well fitted cell-killing curve with a large enough effect in the repeat runs, not every such curve was filed as active; further: nearly all actives have a fitted effect of over 40% in size)
Summary of the method: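 Cell viability is measured by CellTiter-Fluor fluorescence in PGC/ERR cells that receive compounds after a 6-hour attachment period and are then incubated 17.5 hours at 37 C.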

[3] = qHTS assay to identify small molecule antagonists of the estrogen related receptor signaling pathway with the pleiotropic PPARgamma coactivator (PGC) from Tox21 10K library (AID 1224841; call rule not given here; further: series mostly up to about 92 µM; actives are mostly falling curves and most rising ones were filed inactive; nearly all actives have a fitted effect of over 50% in size)
Summary of the method: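 Cells stably carrying the PGC/ERR reporter, seeded at 2,000 per well, received pin-transferred compounds 6 h post-plating. Exposure lasted 18 h at 37 C. Signal: One-Glo luminescence.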

[4] = qHTS assay to identify small molecule agonists of the estrogen related receptor signaling pathway with the pleiotropic PPARgamma coactivator (PGC) from Tox21 10K library (AID 1224842; active means well fitted curve in the direction sought with a large enough effect in the repeat runs; an effect the other way counts as inactive or inconclusive; further: nearly all actives have a fitted effect of over 15% in size)
Summary of the method: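 PGC/ERR reporter cell line, 2,000 cells per well, incubated 6 h at 37 C before 23 nL compound in DMSO was added. After 18 h at 37 C, One-Glo luminescence read following 30 min at room temperature.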

[5] = biological target: Thyrotropin receptor (Homo sapiens) (UniProt P16473); experiment: qHTS assay to identify small molecule agonists of the thyroid stimulating hormone receptor (TSHR) signaling pathway (AID 1224843); further: nearly all actives have a fitted effect of over 45% in size
Sequence of Thyrotropin receptor (Homo sapiens) (P16473 whole entry, looked up): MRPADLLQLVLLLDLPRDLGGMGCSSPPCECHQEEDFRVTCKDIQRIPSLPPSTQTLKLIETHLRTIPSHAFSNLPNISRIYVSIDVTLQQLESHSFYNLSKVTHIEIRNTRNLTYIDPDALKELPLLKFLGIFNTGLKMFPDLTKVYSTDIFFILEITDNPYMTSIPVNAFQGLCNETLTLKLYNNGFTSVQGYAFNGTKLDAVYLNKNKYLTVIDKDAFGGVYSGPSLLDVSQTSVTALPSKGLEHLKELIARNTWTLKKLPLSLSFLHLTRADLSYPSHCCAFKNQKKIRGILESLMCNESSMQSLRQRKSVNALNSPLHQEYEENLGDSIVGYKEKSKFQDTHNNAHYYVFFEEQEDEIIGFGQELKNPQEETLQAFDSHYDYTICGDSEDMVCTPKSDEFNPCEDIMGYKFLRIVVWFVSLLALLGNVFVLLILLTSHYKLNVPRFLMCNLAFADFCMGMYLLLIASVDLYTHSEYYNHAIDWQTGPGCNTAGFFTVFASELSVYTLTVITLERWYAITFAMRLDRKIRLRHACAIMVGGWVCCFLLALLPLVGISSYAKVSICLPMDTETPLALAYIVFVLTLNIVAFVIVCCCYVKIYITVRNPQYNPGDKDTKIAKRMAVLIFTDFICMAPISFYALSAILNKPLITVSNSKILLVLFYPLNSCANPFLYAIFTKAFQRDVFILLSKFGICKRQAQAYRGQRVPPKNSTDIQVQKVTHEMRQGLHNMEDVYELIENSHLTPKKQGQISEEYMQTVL
Summary of the method: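 HEK293/TSHR, 800 cells/well; cpd 30 min RT; add cAMP-d2 + anti-cAMP-cryptate, 1 h RT; fluorescence read on plate reader. 15-pt titration, n=3.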

[6] = qHTS assay to identify small molecule agonists of the hypoxia (HIF-1) signaling pathway - cell viability counter screen (AID 1224844); further: nearly all actives have a fitted effect of over 50% in size
Summary of the method: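 Viability counter screen: HRE-bla ME-180 cells plated 5 hrs before compound addition, treated 17 hrs at 37C and 5% CO2, then CellTiter-Glo added after the FRET reporter read; luminescence after 30 min.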

[7] = qHTS assay to identify small molecule agonists of H2AX (AID 1224845; active means well fitted activation curve with a large enough effect in the signal ratio in the repeat runs, not every such curve was filed as active; the % refers to the signal ratio)
Summary of the method: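 Wild-type CHO-K1 cells, plated overnight, exposed 3hr at 37C to 15 concentrations (0.76% DMSO final). Lysed, then HTRF anti-pH2AX (S139) cryptate and anti-H2AX-d2 antibodies, 24 hr room temperature; 665/620 nm emission read.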

[8] = qHTS assay to identify small molecule agonists of the hypoxia (HIF-1) signaling pathway (AID 1224846; active means well fitted activation curve with a large enough effect in the signal ratio in the repeat runs, not every such curve was filed as active; the % refers to the signal ratio)
Summary of the method: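 Agonist mode reporter screen. ME-180 cells stably expressing bla under HRE control received test compounds in DMSO for 17 hrs (37C, 5% CO2), and beta-lactamase activity was then detected with the CCF4-AM FRET substrate.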

[9] = qHTS assay to identify small molecule antagonists of the estrogen related receptor (ERR) signaling pathway from Tox21 library (AID 1224848; active means well fitted curve in the direction sought with a large enough effect in the repeat runs; an effect the other way counts as inactive or inconclusive; further: nearly all actives have a fitted effect of over 50% in size; further: potency means the concentration at half of the fitted maximal effect)
Summary of the method: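 Compounds dissolved in DMSO are pin-transferred onto ERR reporter cells (2,000 per well) that have settled for 6 h at 37 C. Plates then incubate 18 h at 37 C before ONE-Glo luciferase reagent and a luminescence read 30 min later.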

[10] = qHTS assay to identify small molecule agonists of H2AX - cell viability counter screen (AID 1224847); further: top concentration of the series differs between compounds; nearly all actives have a fitted effect of over 30% in size
Summary of the method: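 Wild-type CHO-K1 cells (10% FBS medium) were plated overnight at 37C, exposed to compounds at 15 concentrations for 3 hr at 37C (0.76% DMSO final), and viability was read as CellTiter-Glo luminescence after 30 min at room temperature.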

Cc1cccc(NC(=S)N(C)C)c1
Potency [1]: inactive
outcome [2]: inactive
Potency [3]: inactive
outcome [4]: inactive
outcome [5]: inactive
outcome [6]: inactive
outcome [7]: inactive
outcome [8]: inactive
Potency [9]: 48.6 µM (active)

NS(=O)(=O)c1cc2c(cc1Cl)NC(CC1CCCC1)NS2(=O)=O (stereo unspecified)
Potency [1]: inactive
outcome [2]: inactive
outcome [5]: inactive
outcome [6]: inactive
outcome [7]: inactive
Potency [10]: inactive

CCCCOC(=O)C(=O)OCCCC
Potency [1]: inactive
outcome [2]: inactive
Potency [3]: inactive
outcome [4]: inactive
outcome [6]: inactive
outcome [7]: inactive
outcome [8]: inactive
Potency [10]: inactive
Potency [9]: inactive

CC(=O)N1CCN(c2ccc(O)cc2)CC1
Potency [1]: inactive
outcome [2]: inactive
outcome [5]: inactive
outcome [6]: inactive
outcome [8]: inactive
Potency [10]: inactive

CC(=O)OCC(=O)[C@@]1(O)[C@H](OC(C)=O)C[C@H]2[C@@H]3CCC4=CC(=O)C=C[C@]4(C)[C@@]3(F)[C@@H](O)C[C@@]21C
Potency [1]: inactive
outcome [2]: inactive
outcome [6]: inactive
outcome [7]: inactive
outcome [8]: inactive
Potency [10]: inactive

CO[Si](CCCCl)(OC)OC
Potency [1]: inactive
outcome [2]: inactive
outcome [6]: inactive
outcome [7]: inactive
outcome [8]: inactive

Nc1ccc(C(=O)OCC(O)CO)cc1 (stereo unspecified)
Potency [1]: inactive
outcome [2]: inactive
Potency [3]: inactive
outcome [4]: inactive
outcome [5]: inactive
outcome [6]: inactive
outcome [7]: inactive
outcome [8]: inactive
Potency [10]: inactive
Potency [9]: inactive

C=C(C)C(=O)OC
Potency [1]: inactive
outcome [2]: inactive
Potency [3]: inactive
outcome [4]: inactive
outcome [5]: inactive
outcome [6]: inactive
outcome [7]: inactive
outcome [8]: inactive
Potency [10]: inactive
Potency [9]: inactive

CCNC(=O)/C=C/c1cccc(Br)c1
Potency [1]: 26.6 µM (active)
outcome [2]: inactive
outcome [5]: inactive
outcome [6]: inactive
outcome [7]: inactive
outcome [8]: inactive
Potency [10]: inactive

Cc1cccc(C(=O)O)c1[N+](=O)[O-]
Potency [1]: inactive
outcome [2]: inactive
outcome [5]: inactive
outcome [6]: inactive
outcome [7]: inactive
outcome [8]: inactive
Potency [10]: inactive

O=C(O)C(=O)Nc1cccc(-c2nn[nH]n2)c1
Potency [1]: inactive
outcome [2]: inactive
outcome [5]: inactive
outcome [6]: inactive
outcome [7]: inactive
outcome [8]: inactive
Potency [10]: inactive

CCCCC(CC)CNC(=O)CC(C)OC(=O)CCC(=O)O (stereo unspecified)
Potency [1]: inactive
outcome [2]: inactive
Potency [3]: inactive
outcome [5]: inactive
outcome [6]: inactive
outcome [7]: inactive
outcome [8]: inactive
Potency [10]: inactive
Potency [9]: inactive

CCC(=O)c1ccc(O)cc1
Potency [1]: inactive
outcome [2]: inactive
outcome [6]: inactive
outcome [7]: inactive
outcome [8]: inactive
Potency [10]: inactive

O=S(=O)(O)SSS(=O)(=O)O
Potency [1]: inactive
outcome [2]: inactive
outcome [5]: inactive
outcome [6]: inactive
outcome [7]: inactive
outcome [8]: inactive
Potency [10]: inactive

CCN(Cc1cccc(S(=O)(=O)O)c1)c1ccccc1
Potency [1]: inactive
outcome [2]: inactive
outcome [5]: inactive
outcome [6]: inactive
outcome [7]: inactive
outcome [8]: inactive
Potency [10]: inactive

CC(C)(C)c1ccc(C=O)cc1
Potency [1]: inactive
outcome [2]: inactive
outcome [5]: inactive
outcome [6]: inactive
outcome [7]: inactive
outcome [8]: inactive
Potency [10]: inactive

Nc1ccc(S(=O)(=O)Nc2ccccn2)cc1
Potency [1]: inactive
outcome [2]: inactive
outcome [5]: inactive
outcome [6]: inactive
outcome [7]: inactive
Potency [10]: inactive

F[Si-2](F)(F)(F)(F)F
Potency [1]: inactive
outcome [2]: inactive
Potency [3]: inactive
outcome [4]: inactive
outcome [7]: inactive
outcome [8]: inactive
Potency [10]: inactive
Potency [9]: inactive

Nc1nc(=O)n([C@@H]2O[C@H](CO)[C@@H](O)[C@@H]2F)cc1I
Potency [1]: inactive
outcome [2]: inactive
outcome [5]: inactive
outcome [7]: inactive
outcome [8]: inactive
Potency [10]: inactive

CC(C)(c1ccc(Oc2ccc3c(c2)C(=O)OC3=O)cc1)c1ccc(Oc2ccc3c(c2)C(=O)OC3=O)cc1
Potency [1]: inactive
outcome [2]: inactive
Potency [3]: inactive
outcome [4]: inactive
outcome [5]: inactive
outcome [6]: inactive
outcome [7]: inactive
outcome [8]: inactive
Potency [10]: inactive
Potency [9]: inactive

CC(C)(CO)[C@@H](O)C(=O)NCCCO
Potency [1]: inactive
outcome [2]: inactive
Potency [3]: inactive
outcome [4]: inactive
outcome [5]: inactive
outcome [6]: inactive
outcome [7]: inactive
Potency [10]: inactive
Potency [9]: inactive

CC(=O)OC[C@H]1O[C@@H](OC(C)=O)[C@H](OC(C)=O)[C@@H]1OC(C)=O
Potency [1]: inactive
outcome [2]: inactive
Potency [3]: inactive
outcome [4]: inactive
outcome [5]: inactive
outcome [6]: inactive
outcome [7]: inactive
outcome [8]: inactive
Potency [10]: inactive
Potency [9]: inactive

Cc1ccc2c(c1)c1c3n2CCNC3CCC1 (stereo unspecified)
Potency [1]: inactive
outcome [2]: inactive
outcome [5]: inactive
outcome [7]: inactive
Potency [10]: inactive

O=CO
activation [1]: -3.71% [at 8.39 µM]
viability change, negative = cytotoxic [2]: -0.178% [at 8.39 µM]
activity, negative = inhibition [3]: 4.47% [at 8.39 µM]
activation [4]: -0.64% [at 8.39 µM]
activity change, negative = cytotoxicity [6]: -0.151% [at 6.97 µM]
activation (H2AX phosphorylation) [7]: 0.0105% [at 14 µM]
activation [8]: -0.756% [at 7.01 µM]
activity change, negative = cytotoxicity [10]: 0.103% [at 14 µM]
activity, negative = inhibition [9]: -2.33% [at 8.39 µM]

NS(=O)(=O)c1cc2c(cc1Cl)NC(C(Cl)Cl)NS2(=O)=O (stereo unspecified)
Potency [1]: inactive
outcome [2]: inactive
outcome [5]: inactive
outcome [6]: inactive
outcome [7]: inactive
Potency [10]: inactive

CC(=O)c1ccc2c(c1)CCCC2
Potency [1]: inactive
outcome [2]: inactive
Potency [3]: inactive
outcome [4]: inactive
outcome [5]: inactive
outcome [6]: inactive
outcome [7]: inactive
outcome [8]: inactive
Potency [10]: inactive
Potency [9]: inactive

CCOc1ccc(NC(=O)OC(C)C)cc1OCC
Potency [1]: inactive
outcome [2]: inactive
outcome [6]: inactive
outcome [7]: inactive
outcome [8]: inactive
Potency [10]: inactive

CCCCCCCCCCCCC1CO1 (stereo unspecified)
Potency [1]: inactive
outcome [2]: inactive
outcome [6]: inactive
outcome [7]: inactive
outcome [8]: inactive
Potency [10]: inactive

CC(=O)c1ccc(OCC(=O)N2CCCCC2)cc1
Potency [1]: 18.8 µM (active)
outcome [2]: inactive
Potency [3]: inactive
outcome [4]: inactive
outcome [5]: inactive
outcome [7]: inactive
outcome [8]: inactive
Potency [10]: inactive
Potency [9]: inactive

Cc1ccccc1C(=O)N1CC/C(=N\OS(=O)(=O)O)c2ccc(Cl)cc21
Potency [1]: inactive
outcome [2]: inactive
outcome [4]: inactive
outcome [5]: inactive
outcome [6]: inactive
outcome [8]: inactive
Potency [10]: inactive
Potency [9]: inactive

Reference: PubChem BioAssay (Tox21)
